These results are taken from PubChem BioAssay AID1053205 (Broad Institute, 2014).

Measured potencies and affinities stand elsewhere. Inconclusive results are not listed. Unmarked numbers belong to inactive results. The source made the active and inactive calls.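 Rule for the calls: active = compounds lowering the FRET ratio whose fitted half-maximal concentration is at most twice their top tested dose; inconclusive = flat partial drop between 30 and 70 percent, or bad fit; inactive = the rest.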

The target of this assay is Voltage-dependent L-type calcium channel subunit alpha-1D (Homo sapiens) (UniProt Q01668). Description: disruptors of CaV1.3 IQ/ICDI domain association – cell-based, HEK293, YFP-IQ/CFP-ICDI FRET, cherry-picks, dose response (AID 1053205).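 Note: 0% = median of neutral control wells and -100% = median of positive control wells.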 To be noted: HEK293 YFP-IQ/CFP-ICDI FRET ratio, 10 min; series mostly up to 35 µM.
Voltage-dependent L-type calcium channel subunit alpha-1D (Homo sapiens), sequence (Q01668 whole entry, looked up, the tested form may be a part): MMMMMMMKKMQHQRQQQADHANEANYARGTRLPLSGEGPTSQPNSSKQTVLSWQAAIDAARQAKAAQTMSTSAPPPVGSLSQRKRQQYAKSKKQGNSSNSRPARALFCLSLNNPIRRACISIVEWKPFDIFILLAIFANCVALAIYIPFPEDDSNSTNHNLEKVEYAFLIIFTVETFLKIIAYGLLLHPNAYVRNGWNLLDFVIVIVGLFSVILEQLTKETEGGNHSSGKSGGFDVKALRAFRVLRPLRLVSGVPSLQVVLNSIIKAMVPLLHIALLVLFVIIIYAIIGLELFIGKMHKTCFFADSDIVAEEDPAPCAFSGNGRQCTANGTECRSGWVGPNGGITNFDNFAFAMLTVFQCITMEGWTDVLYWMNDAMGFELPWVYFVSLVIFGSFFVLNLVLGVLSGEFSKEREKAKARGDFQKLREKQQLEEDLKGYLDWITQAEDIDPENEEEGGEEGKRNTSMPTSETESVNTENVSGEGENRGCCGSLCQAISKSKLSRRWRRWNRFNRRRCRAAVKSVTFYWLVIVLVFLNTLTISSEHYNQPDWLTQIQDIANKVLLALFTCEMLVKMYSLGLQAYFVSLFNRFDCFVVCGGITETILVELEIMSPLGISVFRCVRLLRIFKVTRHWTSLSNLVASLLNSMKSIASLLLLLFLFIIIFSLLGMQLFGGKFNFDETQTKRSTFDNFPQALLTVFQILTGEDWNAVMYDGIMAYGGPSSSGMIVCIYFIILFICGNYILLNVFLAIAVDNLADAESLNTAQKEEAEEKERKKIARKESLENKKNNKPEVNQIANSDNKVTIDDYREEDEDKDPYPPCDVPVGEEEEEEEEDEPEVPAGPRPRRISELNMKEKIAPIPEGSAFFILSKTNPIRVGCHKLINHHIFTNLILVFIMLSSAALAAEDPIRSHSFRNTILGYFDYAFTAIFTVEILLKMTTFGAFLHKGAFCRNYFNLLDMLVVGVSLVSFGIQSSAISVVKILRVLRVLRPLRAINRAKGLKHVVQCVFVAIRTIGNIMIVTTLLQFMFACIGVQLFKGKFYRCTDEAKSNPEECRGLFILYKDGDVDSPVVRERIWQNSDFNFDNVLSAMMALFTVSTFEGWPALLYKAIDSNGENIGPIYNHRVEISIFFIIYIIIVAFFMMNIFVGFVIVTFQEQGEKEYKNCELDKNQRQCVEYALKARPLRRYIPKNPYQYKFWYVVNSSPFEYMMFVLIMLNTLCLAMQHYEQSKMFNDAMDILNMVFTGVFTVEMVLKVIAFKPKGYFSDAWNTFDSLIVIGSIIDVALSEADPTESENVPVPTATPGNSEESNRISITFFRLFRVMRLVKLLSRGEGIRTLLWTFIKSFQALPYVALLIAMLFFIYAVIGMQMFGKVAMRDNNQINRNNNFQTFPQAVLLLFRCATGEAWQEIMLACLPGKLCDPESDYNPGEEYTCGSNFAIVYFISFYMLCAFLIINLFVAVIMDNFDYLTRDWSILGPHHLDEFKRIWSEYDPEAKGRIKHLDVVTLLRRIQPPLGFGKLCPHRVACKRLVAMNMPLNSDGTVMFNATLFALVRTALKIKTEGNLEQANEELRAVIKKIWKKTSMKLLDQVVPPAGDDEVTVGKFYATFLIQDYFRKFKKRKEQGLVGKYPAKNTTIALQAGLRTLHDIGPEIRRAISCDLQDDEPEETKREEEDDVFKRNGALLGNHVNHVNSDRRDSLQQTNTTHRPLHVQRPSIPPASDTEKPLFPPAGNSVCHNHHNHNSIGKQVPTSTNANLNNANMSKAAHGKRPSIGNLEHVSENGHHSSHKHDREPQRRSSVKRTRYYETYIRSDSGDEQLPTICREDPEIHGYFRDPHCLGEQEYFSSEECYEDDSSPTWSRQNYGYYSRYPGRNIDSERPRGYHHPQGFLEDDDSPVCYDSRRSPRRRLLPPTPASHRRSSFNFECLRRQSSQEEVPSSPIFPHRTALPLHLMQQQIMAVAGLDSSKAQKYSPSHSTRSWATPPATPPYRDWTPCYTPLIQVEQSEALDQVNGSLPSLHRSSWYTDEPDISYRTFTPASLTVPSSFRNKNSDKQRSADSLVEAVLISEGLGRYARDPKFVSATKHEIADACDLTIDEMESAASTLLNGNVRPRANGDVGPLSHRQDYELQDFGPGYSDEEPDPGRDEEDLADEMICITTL
As for `Cc1nc2ccccc2c2oc(C(=O)NCCCN3CCC(C)CC3)cc12`, the result was inactive.

With `COc1ccc(CCNC(=O)CSc2cn(Cc3cccc(C)c3)c3ccccc23)cc1OC`, the outcome was inactive.

Regarding `C=CCn1c(=N)c(C#N)cc2c(=O)n3ccccc3nc21`, the result was inactive.

For the compound `CCOC(=O)c1cc2c(=O)n3ccccc3nc2n(C(C)C)c1=NC(=O)c1ccco1`, the FRET change, negative = inhibition was 208% [at 8 µM].

Regarding `Cc1cc(=O)oc2cc(OC(=O)c3cncc(Br)c3)ccc12`, the outcome was inactive.

On to `CCOc1ccc(-n2c(SCC(=O)Nc3nccs3)nnc2-c2ccoc2C)cc1`, for which the result was inactive.

As for `C/C(=N\NC(=O)CC#N)c1cc2ccc(O)cc2oc1=O`, the outcome was inactive.

Take `COc1ccc(Cn2nnnc2C(CC(C)C)N2CCC(C(N)=O)CC2)cc1` (configuration not stated): the result was inactive.

Turning to `CN1c2ccc(Cl)cc2C(=O)NC1C1CC=CCC1` (configuration not stated), the outcome was inactive.

With `Cc1ccc(C(=O)OCC(=O)Nc2c(C)nn(-c3ccccc3)c2C)c(O)c1`, the result was inactive.

For the compound `COc1ccc(S(=O)(=O)N2CCCC2CNC(=O)C(=O)NC2CCCC2)cc1` (configuration not stated), the outcome was inactive.

As to `S=c1[nH]c2ccc(Cc3ccc4[nH]c(=S)[nH]c4c3)cc2[nH]1`, the result was inactive.

In the case of `Nn1c(SCC(=O)N2CCCC2)nnc1-c1cccs1`, the result was inactive.

As to `Cc1cc(-n2c(=O)c(C#N)cc3c(=O)n4ccccc4nc32)no1`, the outcome was inactive.

Consider `CCCOc1ccc(C(=O)NNC(=S)NC(=O)c2ccco2)cc1`, for which the outcome was inactive.

For the compound `CN(C)/C=C/C(=O)c1c(F)cccc1F`, the outcome was inactive.

Regarding `COC(=O)C1=CN(C)C=C(C(=O)OC)C1c1ccccc1Cl`, the outcome was inactive.

With `Cc1cc2c(C)cc(=O)oc2c2c1NCCC2`, the outcome was inactive.

As to `COc1ccccc1NS(=O)(=O)c1cc(NC(=O)CCNC(C)=O)ccc1C`, the result was inactive.

Consider `Cc1ccc(S(=O)(=O)Nc2ccc(Nc3ccccc3)cc2)cc1`, for which the result was inactive.

As for `O=C(NS(=O)(=O)c1ccc(Cl)s1)c1ccccc1`, the result was inactive.

As to `O=c1oc2cc(O)ccc2cc1S(=O)(=O)c1ccccc1`, the outcome was inactive.

With `COc1ccccc1/C=N/Nc1nc(C)cc(=O)[nH]1`, the outcome was inactive.

`Cc1ccc(-n2nnnc2CNC(=O)C(=O)c2c[nH]c3ccccc23)cc1C`: the result was inactive.

In the case of `CC(=O)c1cccc(-c2ccnc3c2CC(C(=O)NCc2ccc(F)c(F)c2)O3)c1` (configuration not stated), the outcome was inactive.

With `CC1CCCCC1NC(=O)CN1C(=O)c2cccc(N)c2C1=O` (configuration not stated), the outcome was inactive.

Take `CCC(=O)NCCCNc1nc2c(C)cccc2cc1C#N`: the result was inactive.

On to `CCOC1=NN(c2ncc(C(F)(F)F)cc2Cl)C(=O)C1`, for which the outcome was inactive.

As for `CSc1ccc(Cl)c(C(=O)N2CCOc3ccccc32)c1`, the result was inactive.

Regarding `CCOc1ccc2nc(NCCCNS(=O)(=O)c3ccc(C)cc3)c(C#N)cc2c1`, the outcome was inactive.

Regarding `CCCN1CCN(C(=O)c2ccc(CS(=O)c3ccc(Br)cc3)o2)CC1` (configuration not stated), the result was inactive.

For `N#Cc1c(NCCCO)nc(NCc2ccccc2)c2c1CCN(Cc1ccccc1)C2`, the outcome was inactive.

As to `Cn1cccc1/C=N/NC(=O)c1sc2cc(Cl)ccc2c1Cl`, the outcome was inactive.

On to `CCc1nnc(NC(=O)c2ccc(-c3ccccc3F)o2)s1`, for which the outcome was inactive.

As for `CSc1ccc(Cn2c(C)c(C(=O)NCc3cccc(Cl)c3)sc2=O)cc1`, the result was inactive.

For the compound `NC(=O)c1c(NC(=O)Cc2ccccc2)sc2c1CCN(Cc1ccccc1)C2`, the outcome was inactive.

As to `CCC(C)n1c(=N)c(C#N)cc2c(=O)n3cc(C)ccc3nc21` (configuration not stated), the outcome was inactive.
